# Only some compounds are listed: those with a hit (about 3.3% of all), similar ones and a draw of the others.
# TPT1 inhibitor – Candida albicans TPT1 enzyme inhibitors, primary screen, biochemical, fluorescence polarization; recombinant caTPT1, FP RNA substrate dephosphorylation; inhibition, % at 5 µM; 300,000 tested, 0.81% active;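 active = inhibition above the mean of all tested compounds plus 3 SD, set per screening campaign, cut at about 24% in these data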;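 note: plate controls were DMSO alone for no effect and ferristatin control at 100 nM for full effect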
# PHOSPHO1 block – PubChem AID 1565; Phosphoethanolamine/phosphocholine phosphatase (Homo sapiens), Q8TCT1; recombinant PHOSPHO1, absorbance phosphatase assay; inhibition, % at 13.3 µM; 290,000 tested, 1.1% active; in the data active = inhibition above about 60%
# NRP1-CendR mod – modulators of CendR peptide binding to NRP-1, primary screen, biochemical, fluorescence polarization, uHTS; FAM-RPARPAR peptide binding to NRP-1; inhibition, % at 25 µM; 360,000 tested, 0.85% active; AID 602438, 2012;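 active = inhibition or corrected inhibition above about 18%, plus a signal ratio from 0.5 to 1.5, limit read from the data, passing the limit was not always enough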
# Rpn11 block – Rpn11 (PSMD14) deubiquitinase inhibitors, primary screen, biochemical, fluorescence polarization, uHTS; 26S proteasome non-ATPase regulatory subunit 14 (Homo sapiens), O00487; human 26S proteasome, Ub4-pepOG fluorescence polarization; 20S core pre-blocked with epoxomicin; inhibition, % at 20 µM; 360,000 tested, 0.59% active; AID 588493, 2011;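 active = inhibition at 20 µM, scaled to each plate's controls, above about 33%, limit read from the data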
# HNF4A DNA FP – change in binding of human HNF4A to DNA, primary screen, biochemical, fluorescence polarization, FITC-DNA; 1 h; 360,000 tested, 0.3% active; Hepatocyte nuclear factor 4-alpha (Homo sapiens), P41235; activity change, % at 10 µM; in the data active = activity change above about 30%, passing the limit was not always enough
# CTSL1 counter – Fasciola hepatica cathepsin L1 inhibitors, primary screen, counter-screen for PFM18AAP inhibitor project, biochemical, QFRET, fluorogenic peptide substrate. recombinant F. hepatica cathepsin L1, Z-Leu-Arg-MCA fluorescence. inhibition, % at 5.96 µM. 300,000 tested, 0.49% active. AID 1906, 2009;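 active = inhibition above the mean of all tested compounds plus 3 SD, set per screening campaign, cut at about 17% in these data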;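 note: 0% = plate median of test compound wells and 100% = 1 µM Z-Phe-Ala-diazomethylketone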
# Rpn11 confirm – Rpn11 (PSMD14) deubiquitinase inhibitors, confirmation, biochemical, fluorescence polarization, single concentration. shares compounds with Rpn11 block. purified human 26S proteasome, Ub4-pepOG fluorescence polarization; proteasome pretreated with epoxomicin. inhibition, % at 20 µM. 1,900 tested, 29% active. AID 602318, 2012
# MMP-2 counter – MMP-2 enzyme inhibition, confirmation, counter-screen for RPN11 inhibitor project, biochemical, fluorescence, single concentration; recombinant MMP-2, FRET peptide cleavage fluorescence; 1,900 tested, 4% active; inhibition, % at 20 µM; AID 602330, 2012; shares compounds with Rpn11 block;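 note: human MMP-2 activated beforehand with APMA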
# Thrombin inh – bovine thrombin protease inhibition, confirmation, counter-screen for Rpn11 inhibitor project, biochemical, fluorescence polarization, single concentration; shares compounds with Rpn11 block; bovine thrombin cleavage of Ub4-pepOG; inhibition, % at 20 µM; 1,900 tested, 13% active; AID 602333, 2012;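 active = mean inhibition at least 40% at 20 µM, or signal 3 deviations below plate average, so some actives read negative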;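 note: plate controls were thrombin with DMSO for no effect and buffer wells lacking thrombin for full effect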
# Target sequence (P00735 whole entry, looked up): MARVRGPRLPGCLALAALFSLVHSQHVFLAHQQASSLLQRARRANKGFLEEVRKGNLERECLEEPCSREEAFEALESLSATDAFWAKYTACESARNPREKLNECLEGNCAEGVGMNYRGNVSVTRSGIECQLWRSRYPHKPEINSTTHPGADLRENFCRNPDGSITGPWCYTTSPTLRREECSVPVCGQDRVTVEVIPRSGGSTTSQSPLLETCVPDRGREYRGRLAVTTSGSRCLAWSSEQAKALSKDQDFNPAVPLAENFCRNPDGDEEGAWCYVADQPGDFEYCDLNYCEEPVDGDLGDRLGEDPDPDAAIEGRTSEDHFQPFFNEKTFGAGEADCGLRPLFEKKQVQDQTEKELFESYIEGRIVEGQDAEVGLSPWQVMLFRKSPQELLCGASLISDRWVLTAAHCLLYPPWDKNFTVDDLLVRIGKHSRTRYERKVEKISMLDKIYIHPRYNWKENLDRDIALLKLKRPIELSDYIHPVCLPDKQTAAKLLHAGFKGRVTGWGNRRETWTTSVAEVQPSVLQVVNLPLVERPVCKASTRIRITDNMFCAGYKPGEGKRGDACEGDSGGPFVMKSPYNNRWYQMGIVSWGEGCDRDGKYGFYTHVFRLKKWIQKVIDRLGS
# Active calls of the source: *; · = not tested or not shown; + = active, no number. Cut-off read from the data, not from the text of the source, unless noted: active = inhibition above about 40%; inactive = the rest.
SMILES,TPT1 inhibitor,PHOSPHO1 block,NRP1-CendR mod,Rpn11 block,HNF4A DNA FP,CTSL1 counter,Rpn11 confirm,MMP-2 counter,Thrombin inh
Oc1nc(Nc2cccc(Cl)c2)sc1/C=C1\C=Nc2ccccc21,2,-36,-22,32,3,3,·,·,·
COc1cc(/C=C/C(=O)OCC(=O)NCc2ccccc2OC)ccc1O,-1,·,13,-2,0,-2,·,·,·
COc1cc2oc3ccccc3c2cc1N(CC(=O)N(C)C)S(=O)(=O)c1ccccc1,-1,-46,-4,116*,-3,0,-1,20,-14
CCS(=O)(=O)Nc1cccc(-c2cn3c(n2)SCC3)c1,0,11,-6,0,-4,0,·,·,·
O=C(Nc1ccc2oc(-c3ccc(Cl)c(Cl)c3)nc2c1)c1ncn[nH]1,-4,15,-7,49*,-13,-1,-11,-41,-4
Cn1c(=O)c2sccc2n2c(CCCC(=O)N3CCCCC3)nnc12,-1,12,3,3,-1,-2,·,·,·
COC(=O)c1sc(N2C(=O)C(O)=C(C(=O)c3ccc(C)o3)C2c2ccc(F)cc2)nc1C (centres undefined),26*,3,-50,54*,16,2,16,14,-3
COc1cccc(-c2cc(NC=O)c3ncc(-c4cccc(C(=O)N(C)C)c4)n3c2)c1,·,·,-35,15,13,·,·,·,·
COc1ccc(C2C(C#N)=C(N)Oc3cc(O)ccc32)cc1Cl (centres undefined),19,·,-33,59*,32,4,-4,-16,-8
N#CC1=C(N)Oc2cc(O)c(Cl)cc2C1c1cccnc1 (centres undefined),·,14,-51,57*,9,·,-13,-28,-12
O=C(COC(=O)/C=C/c1ccco1)NC1CCCCC1,·,·,-17,-5,-3,·,·,·,·
N#CCSc1nc2cc(C(=O)N3CCC(C(N)=O)CC3)ccc2c2nc3ccccc3n12,0,9,10,34*,-1,4,40,-39,7
C=CCn1c(=NC(=O)c2sc3ccccc3c2Cl)sc2cc(S(N)(=O)=O)ccc21,0,-5,-16,49*,3,-1,49*,-19,0
Cc1ccc2ccc(C(Nc3ccccn3)c3ccccc3)c(O)c2n1 (centres undefined),-6,4,6,18,1,-4,·,·,·
Cc1ccc(-c2ccc(S(=O)(=O)N3CC(C)OC(C)C3)cc2)cc1 (centres undefined),-1,8,6,64*,25,-7,-8,-2,-1
Cc1nnc2sc(-c3cccc(F)c3)nn2c1=O,3,38,4,-8,0,2,·,·,·
CCOC(=O)C1=C(O)/C(=C/c2ccc(-c3ccccc3C(=O)O)o2)SC1=Nc1ccc(OC)cc1,·,-26,-119,52*,19,·,60*,12,41*
CCCn1cc([C@@H]2C[C@H]3CN(Cc4cccc(Cl)c4)C(=O)[C@]34CCCN24)c(C)n1,3,28,-6,13,-1,0,·,·,·
Cc1ccc(NC(=O)/C(=C\c2ccc3c(c2)OCO3)NC(=O)c2ccco2)cc1,-5,-11,-23,-2,-2,3,·,·,·
CC(C(=O)Nc1ccc(C(=O)O)c(O)c1)N1C(=O)/C(=C\c2ccco2)SC1=S (centres undefined),15,-47,-137,74*,-14,0,45*,34,-6
O=C(COc1ccc(Br)cc1)N1CCNC1=O,4,53,-1,2,-2,0,·,·,·
Cn1nc(C(C)(C)C)cc1N1C(=O)CCC1(C)C(=O)NC1CCCCC1 (centres undefined),·,·,9,-6,-2,·,·,·,·
CCN(CC)CCC(c1ccc(N(C)C)cc1)c1c(O)cc(OC)cc1OC (centres undefined),1,26,0,3,-2,-5,·,·,·
CCc1ccc(S(=O)(=O)Nc2c(C)nc3nc[nH]n3c2=O)cc1,2,39,4,-1,0,-1,·,·,·
CCN(CC)c1ccc(N2C(=O)CSC2=S)cc1,-5,1,-9,51*,3,-1,-3,61*,-22
SMILES,TPT1 inhibitor,PHOSPHO1 block,NRP1-CendR mod,Rpn11 block,HNF4A DNA FP,CTSL1 counter,Rpn11 confirm,MMP-2 counter,Thrombin inh
COc1ccc(S(=O)(=O)Nc2ccc(O)c(Sc3ncn[nH]3)c2)cc1,-4,-3,17,-4,-1,-3,·,·,·
CCOC(=O)c1c(NC(=O)CC2SC(N)=NC2=O)sc(C)c1C (centres undefined),1,33,-3,-4,-1,-1,·,·,·
COc1ccc2nc(N3C(=O)/C(=C/c4ccc(Cl)cc4)NC3=S)sc2c1,·,6,-117,77*,-2,·,56*,-22,25
COc1ccc(/C=N/c2sc3c(c2C#N)CCN(Cc2ccccc2)C3)c(O)c1,11,12,·,·,·,-1,·,·,·
CCOc1ccc2nc(SCC(=O)c3ccc(Cl)s3)sc2c1,23,62*,-7,56*,2,0,-4,-46,0
CCOc1cc(N2CCOCC2)c(OCC)cc1NC(=O)CN1C(=O)NC2(CCCCC2)C1=O,·,·,-10,2,0,·,·,·,·
COc1ccc(CNC(=O)C(C)OC(=O)c2cccn2C)cc1 (centres undefined),1,-19,-1,+,14,-5,-3,11,-13
CCOc1ccc(NS(=O)(=O)c2cnc(Cl)c(Cl)c2)cc1,-3,-9,8,-1,-1,-1,·,·,·
O=c1c2c(nc3c(-c4ccccc4)c[nH]n13)CCC2,2,45,-7,2,3,0,·,·,·
C=CCn1c(SCC(=O)Nc2ccc(-c3nc4ccc(C)cc4s3)cc2)nnc1-c1ccncc1,0,-12,0,60*,36,-1,2,-5,1
N#C/C(=C\c1cccc(O)c1)C(=O)N1CCCCC1,1,-1,-10,2,-3,-1,·,·,·
CC1C(=O)N2CCCc3cc(NC(=O)COc4ccccc4)cc1c32 (centres undefined),-2,·,-9,6,0,-2,·,·,·

# Screening data: PubChem, several laboratories
